# Measurements taken from the supplement of paper PMC10981050.
# Values joined by “and” are separate entries in the source; they are usually repeats but may differ in a detail not shown here. Equal entries are not always repeated. Structures can show the parent of a compound that is named as a salt.
# What was measured:
# Assay in all cases: cell viability relative to vehicle control; higher = less cytotoxic
# Details in all cases: 10 µM
# K562 = test system: K562
# Summary of the method: (§1)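 Each screen used CRISPR-edited mutant and wild-type clones from four leukaemia lines. Compounds were acoustically dispensed at a single 10 µM dose, and CellTiter-Glo luminescence was read after 48 h with the supernatant first removed. Viability was analysed in Genedata Screener and given as percent of the on-plate vehicle control.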
# MARIMO = test system: MARIMO
# Summary of the method: as §1
# MOLM14 = test system: MOLM14
# Summary of the method: as §1
# OCI-AML2 = test system: OCI-AML2
# Summary of the method: as §1
Structure (SMILES),cell viability (K562; SRSF2 genotype: SRSF2 P95H/wt),cell viability (K562; SRSF2 genotype: SRSF2 wt/wt) [%],cell viability (MARIMO; SRSF2 genotype: SRSF2 P95H/wt) [%],cell viability (MARIMO; SRSF2 genotype: SRSF2 wt/wt) [%],cell viability (MOLM14; SRSF2 genotype: SRSF2 P95H/wt) [%],cell viability (MOLM14; SRSF2 genotype: SRSF2 wt/wt) [%],cell viability (OCI-AML2; SRSF2 genotype: P95H/wt) [%],cell viability (OCI-AML2; SRSF2 genotype: wt/wt) [%]
NC(=O)NO [Hydroxyurea (Cytodrox)],102% and 106%,103,97.5,105,109,108,108,108
N=C(N)NC(=N)N1CCOCC1 [Moroxydine HCl],99.7% and 100%,91.8,97.6,101,95.8,99.5,98.1,93.8
"Nc1ccccc1NC(=O)c1ccc(CNC(=O)OCc2cccnc2)cc1 [Entinostat (MS-275, SNDX-275)]",9.53% and 33.8%,26.6,22.1,25.4,1.22,1.1,0.59,4.33
CC(C)=CCCC(C)(OC1OC(COC2OCC(O)C(O)C2O)C(O)C(O)C1O)C1CCC2(C)C1C(O)CC1C3(C)CCC(OC4OC(CO)C(O)C(O)C4O)C(C)(C)C3CCC12C (stereo not drawn) [Gynostemma Extract],100% and 107%,102,108,111,101,102,110,98
COc1cc(OC)c(C(=O)CCCN2CCCC2)c(OC)c1 [Buflomedil HCl],93.2% and 114%,108,100,102,112,106,113,101
CC(=O)NC(CC(C)C)C(=O)O (stereo not drawn) [Acetylleucine],91.4% and 98.5%,97,103,93.4,101,94.8,92.2,95.4
CC(C)CC(=O)Nc1n[nH]c2c1CN(C(=O)C1CCN(C)CC1)C2(C)C,37.5% and 39.7%,38.4,15.8,6.67,2.48,1.14,8.45,17.8
"Cc1[nH]c(/C=C2\C(=O)Nc3ccccc32)c(C)c1CCC(=O)O [Orantinib (TSU-68, SU6668)]",98.7% and 95.2%,95.5,96.3,103,82,89.2,75.2,84.2
CC1=NN(c2ccccc2)C(=O)C1 [Edaravone (MCI-186)],107% and 105%,107,111,108,96.3,109,116,103
CCOc1cc(N)c(Cl)cc1C(=O)NCC1CN(Cc2ccc(F)cc2)CCO1 (stereo not drawn) [Mosapride citrate],82.7% and 81.9%,80,74.1,89.5,103,93.2,81.5,82.3
CC1=CCC[C@H](C)C(=O)C[C@@H](C(C)C)C(=O)C1 [Curdione],93.2% and 88.9%,83.8,93.8,90.8,91.2,87.5,91,87.2
C=C1C(=O)O[C@@H]2/C=C(\C)CC/C=C(\C)CC[C@@H]12 [Costunolide],23.8% and 32%,41.4,25.3,17.8,3.29,5.5,2.25,7.11
C[C@H](CCC(=O)O)[C@H]1CC[C@H]2[C@@H]3[C@H](O)C[C@@H]4C[C@H](O)CC[C@]4(C)[C@H]3C[C@H](O)[C@]12C [Cholic acid],94.2% and 93.3%,100,91.6,98,98.9,97.6,98.5,98.9
O=C1NCCc2[nH]c(-c3ccncc3)cc21,50.4% and 42%,63.5,12.7,7.5,1.91,0.86,4.1,14.9
N#Cc1ccc(-c2csc(NN=C3CCCC3)n2)cc1 [Remodelin],76.6% and 86.8%,87.6,66.9,62.1,92.3,99.4,61,72.3
O=c1c(O)c(-c2ccc(O)c(O)c2)oc2cc(O)cc(O)c12 [Quercetin dihydrate (Sophoretin)],107% and 99.5%,92.6,98.4,98,100,99.6,97.4,96.5
CN(CCNc1ccnc2cc(Cl)ccc12)CCNc1ccnc2cc(Cl)ccc12,17.1% and 23.8%,18.8,19.4,11.8,0.51,0.43,0.35,0.6
CC(C)C[C@H](NC(=O)[C@H](CCc1ccccc1)NC(=O)CN1CCOCC1)C(=O)N[C@@H](Cc1ccccc1)C(=O)N[C@@H](CC(C)C)C(=O)[C@@]1(C)CO1 [Carfilzomib (PR-171)],2.27% and 2.75%,1.72,0.54,1.08,0.49,0.49,0.45,0.57
O=C1NC(=NCc2cccs2)S/C1=C\c1ccc2ncccc2c1,92% and 98.2%,98.2,50.9,77.9,37,41.1,53.8,57.1
CC(C)[C@H](C(=O)Nc1ccc(C(=O)NO)cc1)c1ccccc1,1.61% and 11.3%,3.69,5.31,12.1,0.73,0.52,2.49,4.03
COc1cc2nccc(Oc3ccc(NC(=O)C4(C(=O)Nc5ccc(F)cc5)CC4)cc3)c2cc1OC [Cabozantinib malate],21% and 29.7%,23.6,67.3,87.3,6.23,7.8,23.3,27.8

Structure (SMILES),cell viability (K562; SRSF2 genotype: SRSF2 P95H/wt),cell viability (K562; SRSF2 genotype: SRSF2 wt/wt) [%],cell viability (MARIMO; SRSF2 genotype: SRSF2 P95H/wt) [%],cell viability (MARIMO; SRSF2 genotype: SRSF2 wt/wt) [%],cell viability (MOLM14; SRSF2 genotype: SRSF2 P95H/wt) [%],cell viability (MOLM14; SRSF2 genotype: SRSF2 wt/wt) [%],cell viability (OCI-AML2; SRSF2 genotype: P95H/wt) [%],cell viability (OCI-AML2; SRSF2 genotype: wt/wt) [%]
CC(C)(C)[N+]([O-])=Cc1ccc(S(=O)(=O)O)cc1S(=O)(=O)O [NXY-059 (Disufenton sodium)],111% and 102%,109,109,110,104,108,102,104
CN1CCN(C(=O)c2ccc(-c3ccc4c(C=O)c(O)ccc4c3)s2)CC1,68.3% and 74.8%,71.6,66.8,53.4,73.2,76.8,72.9,79.5
CCN1CCN(c2cc3c(cc2F)c(=O)c(C(=O)O)cn3C2CC2)CC1 [Enrofloxacin],98.9% and 111%,99.2,108,111,103,111,109,109
CCc1nc(N)nc(N)c1-c1ccc(Cl)cc1 [Pyrimethamine],73.7% and 96.8%,36.4,95.2,99.7,102,92.3,107,102
NC(=O)/C(=C/n1cnc(-c2cc(C(F)(F)F)cc(C(F)(F)F)c2)n1)c1cncnc1,3.74% and 12.7%,11.3,15.4,17.5,0.67,0.57,1.55,4.56
CC/C(=C(\c1ccccc1)c1ccc(OCCN(C)C)cc1)c1ccccc1 [Tamoxifen Citrate (Nolvadex)],82.2% and 76.4%,93,80,74.3,74.5,81.8,69.7,74.5
O=C(C1CCCCC1)N1CC(=O)N2CCc3ccccc3C2C1 (stereo not drawn) [Praziquantel (Biltricide)],105% and 101%,102,109,107,111,109,115,103
CC(C)n1c(=O)n(C)c2cnc3cc(F)c(-c4ccc(OCCCN5CCCCC5)nc4)cc3c21,71.3% and 72.9%,75.9,60,61,30.9,32,32.7,37
C[C@H](NC(=O)CCc1nc2ccccc2c(=O)[nH]1)c1ccccc1,103%,108,106,100,105,100,105,121
"CC(C)(C)C(=O)OCOP(=O)(COCCn1cnc2c(N)ncnc21)OCOC(=O)C(C)(C)C [Adefovir Dipivoxil (Preveon, Hepsera)]",59.1% and 71.3%,75.8,30.7,36.8,0.75,0.59,0.85,2.98
CN1CCN(c2ccc3nc(-c4c(N)c5c(F)cccc5[nH]c4=O)[nH]c3c2)CC1 [Dovitinib (TKI258) Lactate],5.06% and 10.2%,8.08,9.85,12,0.28,0.3,0.28,0.65
CO[C@@H](C)Cn1c(=O)n(C)c2cnc3ccc(-c4cncc(C(C)(C)O)c4)cc3c21,34.4% and 40.7%,35,38.5,35.8,18.6,19.2,5.3,13.6
O=C(O)c1cc(=O)c2c(OCC(O)COc3cccc4oc(C(=O)O)cc(=O)c34)cccc2o1 [Disodium Cromoglycate],93.6%,95,94.8,98.5,94,94.4,92.8,99
O=c1cc[nH]c(=S)[nH]1 [2-Thiouracil],101% and 103%,100,98.6,109,106,106,107,104
CCCNC(C)C(=O)Nc1ccccc1C (stereo not drawn) [Prilocaine],87.8% and 85.9%,86.8,79.4,90.5,93.3,85.6,89.1,90.7
O=C(O)CC(O)C(=O)O (stereo not drawn) [Malic acid],82.4% and 82.1%,83.7,99.6,88.9,77.2,101,102,104
Cc1cc(SCc2sc(-c3ccc(C(F)(F)F)cc3)nc2C)ccc1OCC(=O)O,102% and 95.2%,96.7,92,103,87.6,97.3,90.4,95.4
CC(CNC(=O)c1cccnc1)NC(=O)c1cccnc1 (stereo not drawn) [Nicaraven],100% and 95.4%,107,106,108,101,104,101,98.4
O=C1N=C(N2CCOCC2)CN1c1ccc(Cl)cc1,107% and 99%,94.4,99.3,111,94.8,104,95.4,86.8
CC(=O)[C@H]1CC[C@H]2[C@@H]3CC=C4C[C@@H](O)CC[C@]4(C)[C@H]3CC[C@]12C [Pregnenolone],103% and 108%,107,103,105,101,105,100,107
